Test results published in the supplement of paper PMC13380429.

System: Vero E6 infected with SARS-CoV-2
Experiment: inhibition of SARS-CoV-2 cytopathic effect; higher = more antiviral protection, active = above 15
Details: 48 h

Measured: inhibition of SARS-CoV-2 cytopathic effect

CCn1cc(-c2ccnc3[nH]c(-c4cccc(CN(C)C)c4)cc23)c(-c2ccc(NC(=O)N(C)C)cc2)n1
inactive: 1 nM 0.02% | 8.33 nM -2.56% | 100 nM -1.67% | 833.33 nM -3.22% | 10000 nM 1.16%

CN1CC(O)C2=C/C(=N/NC(N)=O)C(=O)C=C21 (stereo not given) [carbazochrome]
inactive: 1 nM 2.27% | 8.33 nM 3.04% | 100 nM -0.28% | 833.33 nM -1.11% | 10000 nM 0.54%

C/C(O)=C(\C#N)C(=O)Nc1cc(Br)ccc1Br
inactive: 1 nM 0.38% | 8.33 nM 0.96% | 100 nM -1.74% | 833.33 nM 2.02% | 10000 nM 1.5%

O=C(O)c1ccccc1Nc1cc(Cl)ccc1C(=O)O [lobenzarit]
inactive: 1 nM 0.49% | 8.33 nM -0.08% | 100 nM 0.37% | 833.33 nM 2.27% | 10000 nM -3.63%

CN/C(=N\CCSCc1nc[nH]c1C)NC#N [cimetidine]
inactive: 1 nM 0.42% | 8.33 nM -1.81% | 100 nM -0.46% | 833.33 nM 2.3% | 10000 nM -1.84%

O=P(O)(O)C(Cl)(Cl)P(=O)(O)O [clodronic-acid]
inactive: 1 nM 0.55% | 8.33 nM 0.27% | 100 nM 0.5% | 833.33 nM 2.21% | 10000 nM -1.06%

CCCCN(CC)c1nc(C)nc2c1c(C)c(C)n2-c1c(C)cc(C)cc1C [antalarmin]
inactive: 1 nM -0.13% | 8.33 nM -2.86% | 100 nM 1.21% | 833.33 nM -0.62% | 10000 nM 2%

Oc1ccc2ccccc2c1 [beta-naphthol]
inactive: 1 nM -0.51% | 8.33 nM -1.33% | 100 nM 2.24% | 833.33 nM 5.34% | 10000 nM 2.59%

CCN(CC)C(C)C(=O)c1ccccc1 (stereo not given) [amfepramone]
inactive: 1 nM -1.18% | 8.33 nM 1.39% | 100 nM -1.99% | 833.33 nM 1.34% | 10000 nM -0.09%

CCN[C@@H](C)Cc1cccc(C(F)(F)F)c1 [dexfenfluramine]
inactive: 1 nM 1.76% | 8.33 nM -0.09% | 100 nM 2.9% | 833.33 nM -3.54% | 10000 nM 0.8%

CC[N+](CC)(CC)CCOc1cccc(OCC[N+](CC)(CC)CC)c1OCC[N+](CC)(CC)CC [gallamine-triethiodide]
inactive: 1 nM 0.22% | 8.33 nM 3.57% | 100 nM 3.37% | 833.33 nM 2.88% | 10000 nM -1.08%

CNC(=O)c1cnn(-c2nc(N)c3ncn([C@@H]4O[C@H](CO)[C@@H](O)[C@H]4O)c3n2)c1 [regadenoson]
inactive: 1 nM 1.53% | 8.33 nM 0.87% | 100 nM 3.4% | 833.33 nM -1.38% | 10000 nM -0.12%

CCCCc1cc2ccccc2c(OCCN(C)C)n1 [dimethisoquin]
inactive: 1 nM 0.87% | 8.33 nM 1.84% | 100 nM -0.28% | 833.33 nM 0.5% | 10000 nM -2.53%

C[C@H]1CC[C@H](n2c3cnccc3c3cnc(Nc4ccc5c(n4)CCN(C(=O)CO)C5)nc32)CC1
inactive: 1 nM -2.38% | 8.33 nM -0.1% | 100 nM -1.1% | 833.33 nM -0.44% | 10000 nM -5.03%

O=C(Nc1cc(-c2ccccc2)nn1-c1ccccc1F)c1ccc([N+](=O)[O-])cc1
inactive: 1 nM -0.89% | 8.33 nM 1.45% | 100 nM 1.23% | 833.33 nM -3.16% | 10000 nM 2.79%

COc1ccc(COc2ccc(Cc3cnc(N)nc3N)cc2OC)cc1
inactive: 1 nM -0.78% | 8.33 nM -1.56% | 100 nM -0.01% | 833.33 nM 0.11% | 10000 nM 0.48%

Cc1cc(Nc2cc(CN3CCOCC3)c3nc(C)c(Cc4ccc(Cl)cc4F)n3n2)n[nH]1
inactive: 1 nM -0.17% | 8.33 nM 1% | 100 nM -1.28% | 833.33 nM -6.68% | 10000 nM -11.6%

CN1[C@@H]2CC[C@H]1C[C@@H](OC(=O)N1Cc3ccccc3NC1=O)C2
inactive: 1 nM -1.09% | 8.33 nM -0.87% | 100 nM 1.69% | 833.33 nM 1.84% | 10000 nM -0.21%

O=C(OCC(O)CO)c1ccccc1Nc1ccnc2c(C(F)(F)F)cccc12 (stereo not given) [floctafenine]
inactive: 1 nM 0.71% | 8.33 nM 6.76% | 100 nM 1.82% | 833.33 nM 3.08% | 10000 nM 3.04%
